MsrA act: activators of bovine methionine sulfoxide reductase A; AID 602163; purified bovine MsrA, absorbance read-out; 360,000 tested, 0.3% active; activation, % at 10.6 µM; in the data active means activation above about 7.5%;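 further: 0% = vehicle and 100% = reference activator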
PLCb3 inh: inhibitors of human phospholipase C beta3. Q01970. Purified PLC-beta3, fluorogenic substrate, fluorescence. inhibition, % at 12.2 µM. 370,000 tested, 0.18% active;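 further: 0% = median of compound wells on plate and 100% = full blocker control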
MsrA inh: inhibitors of bovine MsrA | purified bovine MsrA, absorbance read-out | inhibition, % at 15.5 µM | 360,000 tested, 0.75% active | AID 651718; in the data active means inhibition above about 4.5%;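 further: 0% = vehicle wells with enzyme and 100% = reference inhibitor wells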
PLCg1 inh: blocks human PLC-gamma1 enzyme activity; P19174; purified PLC-gamma1, fluorogenic substrate, fluorescence; inhibition, % at 12.2 µM; 370,000 tested, 0.84% active; AID 720700; in the data active means inhibition above about 9.5%
Target sequence (P19174 whole entry, looked up): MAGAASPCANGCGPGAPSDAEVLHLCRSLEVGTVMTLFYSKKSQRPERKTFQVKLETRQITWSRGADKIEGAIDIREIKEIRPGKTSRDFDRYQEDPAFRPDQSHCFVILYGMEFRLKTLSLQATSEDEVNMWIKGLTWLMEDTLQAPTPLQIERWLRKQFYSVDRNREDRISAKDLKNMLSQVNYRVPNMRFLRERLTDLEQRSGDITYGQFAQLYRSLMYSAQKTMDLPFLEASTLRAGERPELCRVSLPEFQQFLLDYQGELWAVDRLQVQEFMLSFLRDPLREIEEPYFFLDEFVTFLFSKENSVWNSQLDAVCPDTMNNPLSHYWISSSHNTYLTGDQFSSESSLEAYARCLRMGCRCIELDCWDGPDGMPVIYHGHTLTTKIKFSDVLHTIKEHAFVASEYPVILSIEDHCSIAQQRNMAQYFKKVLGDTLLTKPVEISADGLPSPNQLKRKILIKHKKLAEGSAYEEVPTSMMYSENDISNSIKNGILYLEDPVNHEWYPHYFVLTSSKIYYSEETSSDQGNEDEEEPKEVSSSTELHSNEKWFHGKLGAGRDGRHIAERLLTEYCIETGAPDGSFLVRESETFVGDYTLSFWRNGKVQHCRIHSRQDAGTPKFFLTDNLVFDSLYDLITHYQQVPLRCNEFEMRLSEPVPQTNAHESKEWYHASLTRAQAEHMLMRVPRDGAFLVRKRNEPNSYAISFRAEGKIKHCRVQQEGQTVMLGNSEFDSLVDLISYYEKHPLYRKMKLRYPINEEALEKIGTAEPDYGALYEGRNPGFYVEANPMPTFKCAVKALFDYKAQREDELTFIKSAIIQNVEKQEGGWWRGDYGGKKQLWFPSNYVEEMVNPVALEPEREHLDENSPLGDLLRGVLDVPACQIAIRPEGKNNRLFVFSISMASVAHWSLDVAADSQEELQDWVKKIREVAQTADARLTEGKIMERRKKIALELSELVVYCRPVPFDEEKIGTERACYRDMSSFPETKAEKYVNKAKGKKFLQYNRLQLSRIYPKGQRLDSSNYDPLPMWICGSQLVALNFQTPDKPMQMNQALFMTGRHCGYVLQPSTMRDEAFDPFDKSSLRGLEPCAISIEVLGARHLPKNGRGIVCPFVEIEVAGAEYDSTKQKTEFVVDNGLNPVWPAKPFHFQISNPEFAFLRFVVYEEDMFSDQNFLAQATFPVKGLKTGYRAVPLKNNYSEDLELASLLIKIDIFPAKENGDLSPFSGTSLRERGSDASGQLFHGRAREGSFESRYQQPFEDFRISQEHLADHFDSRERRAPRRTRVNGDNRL
PLCg1 ctr: inhibits human PLC-gamma1 in PLC-beta3 counter-screen; shares compounds with PLCg1 inh; purified PLC-gamma1, fluorogenic substrate, fluorescence; inhibition, % at 12.3 µM; 3,300 tested, 3.1% active; in the data active means inhibition above about 9.5%
PLCb3 confirm: human PLC-beta3 inhibition, confirmation; shares compounds with PLCg1 inh; purified PLC-beta3, fluorogenic substrate fluorescence; inhibition, % at 12.3 µM; 3,300 tested, 1% active; AID 743261
An asterisk follows results filed as active; . = no result shown. Compounds with a hit are over-represented: about 1.9% of the library has one in this group of screens. Unless noted, no stated cut-off is given here; in the data, active means inhibition above about 11%; inactive means the rest.

SMILES	MsrA act	PLCb3 inh	MsrA inh	PLCg1 inh	PLCg1 ctr	PLCb3 confirm
COC(=O)C12C=C3CC(c4ccc(C(F)(F)F)cc4)=C3C(=O)N1Cc1[nH]c3ccccc3c1C2 (stereo unspecified)	.	-71	.	-42	.	.
Cc1cc(C)nc(SCCN(C)C)n1	-2	4	0	3	.	.
CSCC[C@H](NC(=O)COc1ccc(Cl)cc1)C(=O)N1CCC2(CC1)NCCc1[nH]cnc12	-2	-3	1	11*	-7	-6
COC(=O)c1c(-c2c(Cl)cccc2Cl)noc1C(=O)NNC(=O)N(C)C	-2	1	1	9.8*	4	-1
COC(=O)CSc1nnc(C)n1-c1cccc(OC)c1	-1	2	0	0	.	.
COc1cccc(S(=O)(=O)N(C)C[C@H]2OCc3cnnn3CCCC(=O)N([C@@H](C)CO)C[C@@H]2C)c1	-2	11*	0	0	0	-6
COc1ccc2c(OC)cc(=O)n(C)c2c1	-3	3	1	13*	-7	-5
O=C(NCCc1ccccc1)C(=O)NN=C1CCCC1	-2	3	0	9.7*	-3	-2
Cc1ccc(NC(=S)NC2CC3CCC(C2)N3Cc2ccco2)cc1C (stereo unspecified)	-3	6	1	13*	-5	-2
CCNCc1cc(OCC)c(OCC(=O)NCCc2ccccc2)cc1Cl	-2	-5	1	12*	-8	-2
COc1ccc(OC)c(NC(=O)CNC(c2ccccc2)c2ccccc2)c1	0	3	1	13*	-6	-2
COC(=O)c1c(-c2ccc(OC)cc2)c2c(c3c4cc(OC)ccc4n(C(=O)c4ccccc4)c13)C(=O)N(C)C2	.	-59	0	-47	.	.
O=C(O)CS(=O)CC(=O)NCc1cccc(C(F)(F)F)c1 (stereo unspecified)	-3	0	-1	0	.	.
NC(=NCc1ccccc1)NN=Cc1ccnc2ccccc12	-4	5	1	4	.	.
Cc1ccccc1-c1cc(C(=O)NCc2ccc(OC(F)(F)F)cc2)n(CC2CC(c3cccnc3)=NO2)n1 (stereo unspecified)	-11	1	-1	11*	-3	-8
CCOc1ncnc2c1sc1nc3c(cc12)COC(C)(C)C3	-1	2	0	10*	-4	-1
CCS(=O)(=O)c1c([N+](=O)[O-])ncn1C	-4	5	0	4	.	.
CCOC(=O)c1ncn2c1C(=O)OC2(C)C	0	6	2	15*	-1	2
O=C(CCC1CCCN(C(=O)c2cncs2)C1)NCc1ccc(F)c(F)c1 (stereo unspecified)	-7	5	2	10*	-7	-5
O=C(Nc1ccccc1)c1ccc(S(=O)(=O)NCc2cccnc2)cc1	-1	-93	1	10*	-1	2
CNC(=S)N/N=C(\C)c1ccc2c(c1)OCCO2	-1	5	3	15*	1	0
COC(=O)c1ccc(NC(=O)CN2CCN(c3ccccc3)CC2)cc1	-2	-7	0	12*	-8	-7
COc1ccccc1COC(=O)c1cccc(S(=O)(=O)N2CCCC2)c1	0	11*	-1	10*	11*	14*
c1ccc2c(c1)OCc1nccn1-2	.	1	-1	0	.	.
Cc1nn(-c2ccccc2)c(OC(=O)c2cccs2)c1S(=O)(=O)c1ccc([N+](=O)[O-])cc1	-5	20*	3	15*	4	5
SMILES	MsrA act	PLCb3 inh	MsrA inh	PLCg1 inh	PLCg1 ctr	PLCb3 confirm
CCOC(=O)N/N=C/c1ccc(C)o1	-2	2	1	0	.	.
FC(F)(F)C1=Nc2cccc3cccc(c23)N1	-5	4	1	13*	12*	10
C/C(CC(=O)Nc1ccccc1C)=N\NC(=O)Cc1csc(N)n1	-5	5	0	9.9*	-6	-2
Cc1noc(C)c1NC(=O)NC(c1ccccc1)c1ccccc1	-10	-6	0	10*	6	2
Cc1nc2c(C)cccn2c(=O)c1NC(=O)COc1ccccc1	-2	-2	3	-4	.	.
Cn1c(NCc2ccco2)nc2ccccc21	0	4	0	2	.	.
O=C(c1cccc(S(=O)(=O)N2CCCCCC2)c1)N1CCN(c2ccccc2F)CC1	-12	-3	0	7	.	.
O=C(O)CCCNS(=O)(=O)c1ccc(F)cc1	-1	6	1	9.7*	-7	-5
COc1cc(NS(=O)(=O)c2ccc(NC(=O)COc3ccccc3C)cc2)nc(OC)n1	-2	2	-1	1	.	.
O=C(C[n+]1cc(-c2ccc(F)cc2)n2c1CCC2)Nc1nc(-c2ccc(F)cc2)cs1	-5	8	1	12*	0	-35
COc1ccc(NC(=S)Nc2cc(-c3ccccc3)[nH]n2)cc1Cl	-3	12*	1	12*	-1	-3
CCCOc1ccc(CC(=O)NCCc2ccccc2)cc1OC	-12	-1	1	12*	0	4
CCCCS(=O)(=O)N1CCCc2nc(C)c(C)cc21	.	0	1	-4	.	.
COc1ccc(CNCC(O)COc2ccc(C(C)(C)c3ccccc3)cc2)cc1 (stereo unspecified)	-2	-1	-1	11*	-2	-3
CC1C(c2ccccc2)OCCN1C(=S)NC(=O)c1ccccc1 (stereo unspecified)	-3	15*	-1	1	-6	-1
CC(C)CN1C(=O)[C@]2(CC(=O)N(C)C2c2ccccc2)c2cc(-n3cc(CCc4ccccc4)nn3)ccc21 (stereo partly specified)	.	2	.	0	.	.
CN1C(=O)c2cc(NC(=O)C3CCCCC3)ccc2OC[C@H]2O[C@@H](CC(=O)NC3CCCC3)CC[C@H]21	.	1	.	1	.	.
CCO[C@H]1C[C@@H](c2ccc(CC)cc2)N(S(=O)(=O)c2ccc(C)cc2)C2CC(c3ccc(CC)cc3)N(S(=O)(=O)c3ccc(C)cc3)CC21 (stereo partly specified)	.	3	0	1	.	.
COc1ccc(C(=O)N2CCC(N3CCN(c4ccccc4)CC3)CC2)cc1OC	-15	5	-1	3	.	.
O=C(c1ccc([N+](=O)[O-])o1)N1CCN(c2nc3c(F)cc(F)cc3s2)CC1	0	1	1	15*	-2	1
CCOc1ccccc1NC(=O)N1CCCc2ccccc21	0	-2	-1	0	.	.
Cc1ccc(N2CC(C(=O)OCC(=O)NNC(=O)c3ccccc3)CC2=O)cc1 (stereo unspecified)	-5	-4	1	11*	3	3

Screening data as filed in PubChem.
